TDP-43 yeast inh: inhibitors of TDP-43 toxicity in yeast; Potency, µM (series often up to 46.1 µM), without a hit: top-dose growth rescue (activation), hits mostly activators; actives 1.8% (n = 410,000); TDP-43 expressing yeast growth rescue, BacTiter-Glo, 24 h; also: potency is read from the fitted curve at half-maximal effect; % of control where 0% means no effect; nearly all actives have a fitted effect of over 50% in size
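Yeast cells expressing TDP-43 under galactose induction are exposed to compounds for 24 hr at 30 deg C. BacTiter-Glo luminescence measures growth, so protective compounds score as activators.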
CCT chaperon mod: modulators of cytosolic chaperonin (CCT/TRiC) activity; purified chaperonin ATPase assay, HTRF ADP detection, 30 min; activity change, % (test concentration not listed), hits read low; actives 0.3% (n = 360,000); in the data active = activity change below about -30%; also: % is scaled to controls: 0 for no effect and ±100 for the full control effect
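We incubate TRiC, 40 or 20 nM final, with library compounds at 76 uM and 10 uM ATP for 30 min at 37 °C. ADP formed is detected with Transcreener HTRF reagents after 30 min at room temperature.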
Mito fusion yeast: mitochondrial division inhibition or fusion activation | S. cerevisiae fusion-defective mutant growth rescue, CellTiterGlo 48 h | Potency, µM (highest dose often 46.1 µM), for the others: top-dose growth rescue (activation), most hits filed as activators | actives 0.23% (n = 320,000) | AID 485298; also: potency is read from the fitted curve at half-maximal effect; % of control where 0% means no effect; nearly all actives have a fitted effect of over 45% in size
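Growth-rescue viability read-out: after 48 h at the non-permissive 37C in glycerol/ethanol YPEG, yeast mitochondrial fusion mutants are measured by CellTiterGlo luminescence; compounds (23 nl pinned per well) restoring growth score as division inhibitors or fusion activators.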
Akt phos inh: blocks phosphorylation of Akt | Neuro2A IGF-stimulated pAkt S473 HTRF, 20 min; stronger effect = lower value | activity change, % for hits at 50 µM | actives 0.32% (n = 360,000) | AID 651550; in the data active = activity change below about -80%; inconclusive = mostly about -51% to -80%; also: % is scaled to controls: 0 for no effect and ±100 for the full control effect
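Single-point screen (50 µM final compound) in Neuro2A cells stimulated 20 min with 6 nM IGF at 37 deg C. After lysis, Ser473-phosphorylated Akt read by HTRF (ex 330 nm, em 615/665 nm) as the 665/615 ratio.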
aSyn yeast inh: rescues yeast growth from alpha-synuclein toxicity | Potency, µM (titrated, usually from 46.1 µM), inactives show at the top dose growth rescue (activation), actives largely listed as activators | Yeast expressing alpha-synuclein, growth rescue, BacTiter-Glo, 24 h | actives 0.14% (n = 370,000); also: potency is read from the fitted curve at half-maximal effect; % of control where 0% means no effect; nearly all actives have a fitted effect of over 65% in size
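Readout is rescue of growth in alpha-synuclein-expressing yeast, so inhibitors of toxicity appear as activators. Growth after 24 hr at 30 deg C in galactose medium is quantified by luminescence.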
Anesthetic bind: candidate novel general anesthetic via apoferritin binding. Potency, µM (titrated, usually from 77.5 µM), for inactives: at the top dose activity change, negative = displacement, hits mostly inhibitors. actives 0.074% (n = 350,000). apoferritin/1-aminoanthracene competitive binding, fluorescence. P02791; also: potency is read from the fitted curve at half-maximal effect; % is scaled to controls: 0 for no effect and ±100 for the full control effect; nearly all actives have a fitted effect of over 20% in size
Target sequence (P02791 2-175 limits assumed): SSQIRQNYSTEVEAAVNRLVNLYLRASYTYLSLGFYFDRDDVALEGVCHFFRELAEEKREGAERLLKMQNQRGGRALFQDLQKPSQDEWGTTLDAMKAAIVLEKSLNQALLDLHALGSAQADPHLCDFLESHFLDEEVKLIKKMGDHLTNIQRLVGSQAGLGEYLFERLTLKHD
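Apoferritin-based anesthetic binding model; compound displacement of fluorescent 1-AMA measured as endpoint fluorescence after 10 minutes at room temperature, scaled to free-ligand and complex controls.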
An asterisk follows results filed as active; i = inactive; u = inconclusive; x = not tested or not shown; ! = repeats disagree; [ ] = remark or other dose. The list is not random: actives were taken first. Their share in the collection is about 2.5%. Unless noted, calls follow the shape of the dose curve; as a rule, active = well fitted curve in the direction sought with a large enough effect; inconclusive = small, poorly fitted or top-dose-only effect, or another doubt; inactive = no such curve, though single readings can be large; an effect the other way counts as inactive or inconclusive.

SMILES	TDP-43 yeast inh	CCT chaperon mod	Mito fusion yeast	Akt phos inh	aSyn yeast inh	Anesthetic bind
COC(=O)C1=C(c2cc3ccccc3s2)C[C@@H]2CC[C@H]1N2C(=O)NCc1ccc(F)cc1	10µM*	-0.3	x	i	u	x
COC(=O)C1=C(c2ccc(-c3ccccc3)c(F)c2)C[C@@H]2CC[C@H]1N2C(=O)N1CCCC1	25.1µM*	-33.0*	8.5%	i	-23.2%	x
CCC(C)(C)n1nnnc1C(c1cccs1)N1CC=C(c2ccc(F)cc2)CC1 (configuration not stated)	-17.9%	-0.4	10µM*	i	-19.1%	u
COc1ccc(CCNC(=O)c2ccc3c(c2)CCN3S(=O)(=O)c2ccc(C)cc2)cc1OC	15.7%	x	x	x	x	77.4%
CCOCCCNC(=O)c1c[nH]c2ccc(S(=O)(=O)N(C)c3ccc(Cl)cc3F)cc2c1=O	-11.8%	x	x	x	x	u
Cc1cccc(C)c1-n1nnnc1C(c1cccc2ccccc12)N1CCC(n2c(=O)[nH]c3ccccc32)CC1 (configuration not stated)	22.4µM*	-1.1	x	i	-2.0%	x
O=c1c2ccccc2[nH]c(=S)n1-c1cccc(C(F)(F)F)c1	6.31µM*	-1.3	x	i	u	x
COC1(C)CC(c2ccccc2)c2c(c3ccccc3oc2=O)O1 (configuration not stated)	x	x	x	x	x	4.5%
CC(=NCCC1=CCCCC1)c1c(O)[nH]c(=O)[nH]c1=O	9.9%	-2.2	6.4%	-120.8%*	1.8%	-18.4%
COc1ccc(-c2nc3ccccc3c(=O)n2-c2ccc(OC)cc2)cc1	21.0%	-5.2	0.6%	i	-26.8%	-6.4%
C=CCn1c(O)c(C(CC)=NCCC2=CCCCC2)c(=O)[nH]c1=O	17.8µM*	1.0	13.4%	x	x	-18.3%
COCCCNC(=O)c1c(NC(=O)c2ccco2)n(Cc2ccccc2)c2nc3ccccc3nc12	1.0%	1.0	10.3%	i	-2.3%	128.0%
O=c1[nH]c(=O)n(Cc2ccco2)c(O)c1C=NCc1cccs1	3.4%	0.4	1.6%	-92.9%*	-0.2%	-13.8%
C[C@]12CCC(=O)C[C@H]1CC[C@@H]1[C@@H]2CC[C@]2(C)[C@@H](O)CC[C@@H]12	x	x	18.8%	x	x	x
COC(=O)C1=C(c2ccc(OC(F)(F)F)cc2)C[C@@H]2CC[C@H]1N2C(=O)N1CCCCC1	35.5µM*	-6.0	21.7%	i	-21.9%	x
CN=C(SCc1ccccc1)c1c(O)n(C)c(=O)n(C)c1=O	-45.5%	-3.4	0.9%	-108.1%*	11.7%	u
C[C@]12C=CC(=O)C=C1CC[C@@H]1C2=CC[C@]2(C)[C@@H](C(=O)CN3CCN(c4cc(N5CCCC5)nc(N5CCCC5)n4)CC3)CC[C@@H]12	-31.1%	-0.1	14.6µM*	i	7.7%	x
Cc1ccc(CN2C(=O)c3ccccc3Sc3ccc(C(=O)N4CCC5(CC4)OCCO5)cc32)cc1	12.7%	x	x	x	x	-13.6%
CNc1ccc2oc(C[C@@H]3OC4(CC[C@@H]3C)O[C@H]([C@@H](C)C(=O)c3ccc[nH]3)[C@H](C)C[C@H]4C)nc2c1C(=O)O (some centres not stated)	x	x	x	x	x	57.9%
CC(C)(C)C(=O)N1Cc2cc(-c3ccccc3)ccc2-n2nncc2C1	13.2%	0.1	x	i	-5.0%	x
CC1(C)[C@H](C(=O)O[C@H](C#N)c2cccc(Oc3ccccc3)c2)[C@@H]1C=C(Br)Br	x	x	x	x	x	11.2%
COC(=O)C1=C(c2ccc3ccccc3c2)C[C@@H]2CC[C@H]1N2C(=O)N1CCCC1	u	-2.4	16.3%	i	-2.4%	x
Nc1ccc(Br)cc1C(=O)c1ccccc1	15.8µM*	0.5	11.8%	i	u	u
O=[N+]([O-])c1cc(C(F)(F)F)c(Cl)c([N+](=O)[O-])c1Nc1ncc(C(F)(F)F)cc1Cl	x	x	x	x	-82.3%	x
O=C(CNC(=O)c1ccc(Cl)cc1)OCC(=O)c1ccc2c(c1)OCCO2	7.8%	0.3	-1.5%	i	10.8%	10µM*
SMILES	TDP-43 yeast inh	CCT chaperon mod	Mito fusion yeast	Akt phos inh	aSyn yeast inh	Anesthetic bind
COc1ccc(-c2ccc3c(c2)CN(C(=O)C(C)(C)C)Cc2cnnn2-3)cc1	17.8µM*	-5.7	x	i	3.7%	x
COC(=O)C1=C(c2ccc(-c3ccccc3)c(F)c2)C[C@@H]2CC[C@H]1N2C(=O)N1CCCCC1	-1.3%	1.4	-5.9%	i	-20.8%	x
Nc1ccc(Cl)cc1C(=O)c1ccccc1Cl	20µM*	3.5	20.5%	i	u	u
Clc1ccc(CS[C@@H](Cn2ccnc2)c2ccc(Cl)cc2Cl)cc1	x	x	x	x	x	6.9%[29.3 µM]
C(=C\c1ccccc1)/CN1CCN(CCOC(c2ccccc2)c2ccccc2)CC1	x	x	x	x	x	-6.4%
COc1ccc(-n2c(SCCN(C)C)nc3ccccc3c2=O)cc1	11.7%	-112.6*	-3.0%	i	2.4%	4.2%
[Hg+][c]1ccccc1	x	x	x	x	-79.5%	x
Oc1cccc(/C=N/NP(=S)(c2ccccc2)c2ccccc2)c1	2.3%	-5.3	10.5%	-116.8%*	10.1%	-11.9%
COC(=O)C1=C(c2ccc3ccccc3c2)C[C@@H]2CC[C@H]1N2C(=O)N1CCCCC1	20µM*	-0.7	-7.3%	i	0.4%	x
COc1cc(O)c(C(=O)O)c(-c2cc(O)c(O)cc2C)c1	17.3%	-1.9	-13.0%	i	14.1µM*	-10.1%
Cc1ccccc1C(=O)Nc1cc(-c2ccc(Cl)cc2)nn1-c1ccccc1	u	x	x	x	x	-7.3%
COc1cccc(CSc2nc(-c3ccccc3OC)nc3c2Cc2c(CO)cnc(C)c2O3)c1	28.3%	x	x	x	x	u
Cc1ccccc1-n1c(-c2ccc([N+](=O)[O-])cc2)nc2ccccc2c1=O	u	0.3	6.9%	i	20µM*	-2.2%
O=C(Nc1ccc2c(c1)OCO2)c1cccn(Cc2cccc(F)c2)c1=O	10.7%	x	x	x	x	2.8%
Cc1cc(O)c2c3c(c(=O)oc2c1)CCC(C)C3 (configuration not stated)	0.2%	-0.9	-2.5%	i	-20.4%	5.4%
O=c1[nH]c(=S)n(Cc2ccco2)c(O)c1C=NCc1cccs1	5.4%	-1.9	2.4%	i	1.8%	u
Cc1ccccc1-n1nc(C)c2c1NC(=O)CSC2c1ccc(Cl)cc1 (configuration not stated)	17.8µM*	x	x	x	x	-13.6%
CCCOc1ccc(C(=O)Nc2ccc(-c3cc4ccccc4oc3=O)c(C)c2)cc1	16.4%	x	x	x	x	37.1%
Cc1ccc(-c2cc(C(F)F)n3ncc(C(=O)N4CCc5ccccc5C4)c3n2)cc1	15.8µM*	-1.0	3.5%	i	-2.3%	-18.6%

Screening data deposited in PubChem BioAssay by National Center for Advancing Translational Sciences (NCATS).
